From the supplement of paper PMC6555819

Test system: RARa:RXR (NR concentration 270 nM, RXRa partner concentration 90 nM)
Assay: PBM binding z-score (relative to random genomic background probes); higher = stronger binding; sequences stand for … in GC…GCGATTGACAGCGTAGAATGAAGG
Summary of the method: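 Scanned fluorescence from custom Agilent 4×180K protein-binding microarrays was regression-normalized. Binding z-scores use random background probes as reference. Ligand-free nuclear receptor dimers were incubated on the arrays for 1 h and detected with antibodies against each partner (one per run).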

Sequence | PBM binding z-score
CGTCCAAGGTTAGAGAGGTCAGTGAATGCCGAGT | 3.61
TCTAGCTGGCCAGAGGGTCACTCAAGAGGTACGG | 1.83
TCTATTAGTTGAGTAGGGCAACCGAAACAGCGGA | 0.248
GGAACGAGGGCAAAGTTGAGAGCATCTGTCGACG | 2.15
CCTATGAGTTGACCATAAGGGCAACCGAAGCTCG | 1.51
CAAACTAGGTCACGAAAGGTCAAAGTAGAATGAC | 7.51
GCTAGCAGGACATTTGGGTCACTCAATGACGGGC | 0.611
GCGACTGGGGCAAAGCAGGTTACCAAAAGGTTGG | 0.862
CCTAGTTCGTCAGGAGGTCACACACCGGATATGA | 5.34
GCTGCTAGGTCAATTGATGGTCAGCTAAAGCTCG | 1.75
TCTTGTACATCAAAGGTTAAGAAAGCCGAAGCCT | 2.66
ACTAGTTGGTCAGCTGACGTCACACACAATTCGG | 0.0415
ATATGTAGGTTATCGGGTCGTTCAGTTTGCGCAT | 1.62
TCTTGTAGATCCATAGAGGTTAAGAAAGTGCGCT | 1.35
TCTGCTAGGTCACCGATGGTCAGCTAATCTGCTA | 2.75
AGTCAAAGTTCAGGACGAGCTAACGTAAAGCACG | 1.88
ACTATGAGTTGACTTAGGGCAACCGATACGACGC | 1.09
CCTACTGGGCCAAAAAGGTCATTGACGCCGATAA | 5.01
GCGACTGGGGCACCAGCAGGTTACCATAACTTAA | 0.555
TGTCAAAGTTCAAGGGTAACGTAAGTATCCACAC | 4.95

Sequence | PBM binding z-score
CCTACTGGGTCAAAAAGGTCATTGATGCCGATAA | 6.15
TTACCAGGGTGAGCTGAGGTCGTTGATCCAACTC | 2.13
TCTTGTACATCAACAGGAGGTTAAGAAAGATCGA | 1.09
TCTTGTAGATCAACAGGAGGTTATGAAAGATCGA | 0.694
TCATATAGGTAATACAGGTGGAAGTCGGCATCTA | 0.763
GCTATTAGTTGAAAGGGCCACCGAATGATTCTCG | -0.0438
CCTATTAGTTGACTATAAGGGCAACCGAAGCTCG | 0.501
TATACAGGGTCAAAGGACAGAGTACGAATGTCGA | 4.56
CCTCGGAGGACAACAAGAGGTCAGAGCTGCCAGA | 3.4
TCTATTAGTTGAAGCGCAACCGACGAGTCCGTTT | 0.126
ACAATGAGGTTATACGTAGATCAGGGAAGAAAGT | 1.82
ATCTCTAGGTAACCAAGTTAAGTGAATGCCGAAC | 0.368
ATCTCCAGGTAACCAAGTTCAGTGAATGCCGAAC | 0.649
TCTACTAGGTCAGTTGGTCAGCTAACGAGCTGCC | 0.904
GCATATAGGTAATACAAGTTGAAAGTCCGATTGT | 0.761
TAGCCTAGGTCATGGGCCAATATACCACGCGAAC | 2.92
GCGACTGGGGCAAAGCAGGTTACCCTAAGGTTGG | 0.634
CAAACTAGGTCACCGGAACGTCAAAGTCCGCATG | 2.67
ATCTCTAGTTAAAAGTTCAGTGAATCCCGAGGAT | 1.03
ATACCAAGGAGATCGTGAGGTCGTTGATACTAAC | 0.973
